# Among all 100,000 compounds or so, about 770 (0.77%) were called active. Cut-off read from the data, not from the text of the source: active = inhibition above about 50%; inactive = the rest. Many of the other results were omitted from the sample, so actives are more common in it than they were.
# Biological target: Gag-Pol polyprotein (Human immunodeficiency virus type 1 group M subtype B (isolate HXB2)) (UniProt P04585)
# Test: RNase H inhibition, HIV 1 Gag Pol polyprotein, FRET biochemical assay, screening (AID 372)
# Settings: HIV-1 RT RNase H, FRET RNA/DNA substrate fluorescence; at 10 µM; active compounds read high
row,SMILES,inhibition
1,O=C1/C(=C/c2cccnc2)SC(=S)N1c1cccc(F)c1,3% (inactive)
2,CCOC(=O)c1c(C)oc2c1C(=O)C(=O)C(Br)=C2,2% (inactive)
3,O=C(Nc1ccc(-c2nc3ccccc3[nH]2)cc1)c1ccc(Cl)c(Cl)c1,59% (active)
4,Cc1c(CCNC(=O)c2ccccc2)c2ccccc2n1Cc1ccccc1,57% (active)
5,COc1ccc2nc(-c3ccccc3)c(-c3ccccc3)nc2c1,6% (inactive)
6,COc1cccc2c1NC(c1ccc([N+](=O)[O-])cc1)C1CC=CC21 (configuration not stated),51% (active)
7,COC(=O)c1ccc(-c2ccc(/C=C3/SC(=S)N(c4ccccc4)C3=O)o2)cc1,4% (inactive)
8,COc1cccc(OCCOc2ccc(Br)cc2/C=C2/SC(=S)NC2=O)c1,55% (active)
9,COCCOC(=O)C1=C(C)NC(=O)NC1c1ccc(C)s1 (configuration not stated),8% (inactive)
10,COc1ccc(C(=O)N2CCc3ccccc3C2)cc1,15% (inactive)
11,O=C(NC(=S)Nc1ccc(-c2nc3ccccc3s2)cc1)c1ccc([N+](=O)[O-])cc1,38% (inactive)
12,Cc1c(N2C(=O)S/C(=C\c3ccc([N+](=O)[O-])cc3)C2=O)c(=O)n(-c2ccccc2)n1C,3% (inactive)
13,Clc1ccc(COc2cccc(/C=N/n3cnnc3)c2)c(Cl)c1,50% (active)
14,Cc1ccc2c(c1)c(N=NC(=O)COc1ccccc1C)c(O)n2C,20% (inactive)
15,C=CCc1ccc(OCCOCCOc2ccc(C)cc2I)c(OC)c1,13% (inactive)
16,CCOc1ccc(C(=O)NC(=S)Nc2ccc(Cl)cc2)cc1Cl,7% (inactive)
17,O=C(Nc1ccc(-c2ccc(Cl)cc2)cc1)C1CC1,6% (inactive)
18,O=C(c1ccccc1)c1ccc2[nH]c(=O)[nH]c2c1,0% (inactive)
19,COc1cc(N2Cc3ccccc3C2)ccc1/C=C1\C(=O)NC(=O)N(Cc2ccco2)C1=O,51% (active)
20,Cc1cc(C)n(-c2ccc(N3CCOCC3)nn2)n1,11% (inactive)
21,CC(C)(C)NC(=O)C(=O)N/N=C/c1cccc2ccccc12,10% (inactive)

row,SMILES,inhibition
1,COc1ccc(Cl)cc1NC(=O)c1cc(-c2ccccc2)nc2ccccc12,0% (inactive)
2,O=C1NC(=O)N(c2ccc(Br)cc2)C(=O)/C1=C/c1ccco1,12% (inactive)
3,COc1ccc(NC(=O)CN(c2c(C)n(C)n(-c3ccccc3)c2=O)S(=O)(=O)c2ccccc2)cc1,4% (inactive)
4,CCn1c2ccccc2c2ccc(-c3nn(-c4ccccc4)cc3C=O)cc21,11% (inactive)
5,COc1cccc(-c2csc(/C(C#N)=C\Nc3cc(OC)c(Cl)cc3OC)n2)c1,16% (inactive)
6,C=CCn1c(CSc2nc3ccccc3s2)n[nH]c1=S,0% (inactive)
7,COc1ccccc1CC(=O)Nc1ccc(Br)c(C)c1,59% (active)
8,COc1ccc(C(=O)NC(=S)Nc2ccc(Cl)cn2)cc1Br,23% (inactive)
9,Cc1ccc(NC(=S)NC(=O)/C=C/c2ccccc2)cc1C,9% (inactive)
10,CC(C)COc1ccc(C(=O)Nc2ccc(-c3nc4ncccc4o3)cc2)cc1,8% (inactive)
11,CCOC(=O)c1c(NC(=O)c2cc(-c3ccc(OC)cc3)nc3ccccc23)sc2c1CCCCC2,5% (inactive)
12,O=C(N/N=C\c1ccc[nH]1)c1cccc2c3c([nH]c12)CCCC3,24% (inactive)
13,Cc1cc2nc(-c3ccc(NC(=O)/C=C/c4ccco4)cc3)oc2cc1C,57% (active)
14,O=C1C(Cl)=CC(=NS(=O)(=O)c2ccc(Cl)cc2)c2ccccc21,8% (inactive)
15,NS(=O)(=O)c1ccc(CCNC(=O)/C=C/c2cccc([N+](=O)[O-])c2)cc1,4% (inactive)
16,CCOC(=O)N1CCN(CCC(=O)Nc2ccc3c(c2)OCO3)CC1,16% (inactive)
17,O=C(COC(=O)c1ccc2c(c1)OCCO2)c1ccc(Br)cc1,0% (inactive)
18,COC(=O)c1c(C)oc2cc(Br)c(OC(=O)c3cccc([N+](=O)[O-])c3)cc12,0% (inactive)
19,Cc1nnc(N/N=C/c2ccc(C(=O)O)cc2)[nH]c1=O,10% (inactive)
20,c1ccc(Nc2nc(-c3ccccc3)[n+](-c3ccccc3)s2)cc1,30% (inactive)
21,CC(=O)Nc1nc(-c2ccc(Cl)cc2)nc(C)c1C(C)=O,3% (inactive)

row,SMILES,inhibition
1,COc1cccc(N2C(=O)/C(=C/c3c(OC)cc(OC)cc3OC)C(=O)NC2=S)c1,1% (inactive)
2,CCc1ccc(N2C(=O)/C(=C/c3ccc(-c4ccc(F)cc4)o3)C(=O)NC2=S)cc1,26% (inactive)
3,Cc1nnc(N/N=C/c2cccc([N+](=O)[O-])c2)[nH]c1=O,8% (inactive)
4,O=C1C=C/C(=N\S(=O)(=O)c2ccc(Cl)c([N+](=O)[O-])c2)c2ccccc21,34% (inactive)
5,O=C1NC(=O)N(Cc2ccco2)C(=O)/C1=C\c1cn(Cc2ccc(Cl)cc2)c2ccccc12,37% (inactive)
6,Cc1cc(-c2ccc(C)o2)c(C#N)c(SCC(=O)c2ccccc2)n1,1% (inactive)
7,CC(O)c1cccc(NC(=O)c2nn3c(c2Cl)NC(c2cccs2)CC3C(F)(F)F)c1 (configuration not stated),6% (inactive)
8,Cc1no[n+]([O-])c1COc1ccc(/C=C2\NC(=S)NC2=O)cc1,4% (inactive)
9,Cc1cc(OC(C)C)c2c(-c3ccccc3)cc(=O)oc2c1,50% (active)
10,CCOC(=O)C(=Cc1cc(OC)c(O)c([N+](=O)[O-])c1)C(=O)OCC,5% (inactive)
11,Cc1cccc(NC(=O)/C(=C/c2ccc(Br)cc2)NC(=O)c2ccccc2)c1,51% (active)
12,Cc1sc2nc(-c3ccccc3)[nH]c(=O)c2c1C,10% (inactive)
13,Cc1ccc(C(=O)Nc2cc(C)cc(C)c2)cc1,0% (inactive)
14,CSc1nc(SC)c2c3c(sc2n1)CN(C)CC3,0% (inactive)
15,O=C(/C=C/c1ccc(-c2cc(Cl)ccc2Cl)o1)c1ccc(F)cc1,52% (active)
16,Cc1cccc(C)c1OCCOc1ccc(C=C2C(=O)NC(=S)NC2=O)cc1,36% (inactive)
17,O=C(/C(=C\c1ccc([N+](=O)[O-])cc1)n1cncn1)c1ccc(Cl)cc1Cl,16% (inactive)
18,O=C(Nc1ccc2oc(-c3cccc(Br)c3)nc2c1)c1ccc(Cl)c([N+](=O)[O-])c1,13% (inactive)
19,COc1ccccc1/C=C\C=N\n1c(-c2ccc(Cl)cc2Cl)n[nH]c1=S,34% (inactive)
20,C=CCc1ccc(OCCOc2cccc(/C=C3\SC(=S)N(CC)C3=O)c2)c(OC)c1,26% (inactive)
